# The panel holds about 83,000 compounds, 20% with a hit somewhere; the sample as a whole holds those more often.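 Plates (96-well) were seeded with cells, treated with compound at one concentration, and incubated for 48 hours before percent growth was determined.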 Unmarked numbers belong to inactive results. The source made the active and inactive calls. How the source made its calls: active means growth percent below 10; inactive means the rest.
# System: SK-MEL-2 melanoma
# Assay: NCI-60 one-dose screen, 48 h (100 = growth as untreated, 0 = no growth, -100 = all killed)
# Conditions: 10 µM unless noted
row,SMILES,growth
1,Fc1ccc(C2CC(c3cccc(Nc4ccncc4)c3)=NN2c2ccccc2)cc1 (centres undefined),90.2%
2,COc1ccc2c(c1)OC1=C(C(=O)OC1)C2c1cc(OC)c(OC)c(OC)c1 (centres undefined),27.3%
3,COc1ccncc1C#Cc1cncc(C(=O)Nc2ccc(CN3CCN(C)CC3)c(C(F)(F)F)c2)c1,-0.485% (active)
4,Clc1cc(Cl)cc(N2N=C(c3cccc(Nc4ccncc4)c3)CC2c2ccc(Br)cc2)c1 (centres undefined),99.2%
5,CN1CCN(C(=O)[C@]2(C)CC[C@]3(C)CC[C@]4(C)C(=CC(=O)[C@@H]5[C@@]6(C)CCC(=O)NC(C)(C)[C@@H]6CC[C@]54C)[C@@H]3C2)CC1,100%
6,COc1ccc(-c2nc(SCC(C)C)nc(N/N=C(/C)c3ccc(OC)c(OC)c3)c2C#N)cc1,103%
7,CC(=O)NCCCS(=O)(=O)O,101%
8,COc1cc2nc(-c3ccc(C#N)cc3)[nH]c(=O)c2cc1OC,128%
9,O=C1Nc2c(ccc(Cl)c2Cl)/C1=C/c1ccccn1,104%
10,CN1CCN(c2ccc(NC3=C(Cl)C(=O)c4ncccc4C3=O)cc2C#N)CC1,78.8%
11,COc1ccc(NS(=O)(=O)c2ccc(C)cc2)c([N+](=O)[O-])c1,110%
12,Cc1ccc(C2CC(c3cccc(Nc4ccncc4)c3)=NN2c2ccccc2)cc1 (centres undefined),-64.6% (active)
13,COc1cc(-c2nc3occn3c2-c2ccnc(NCCNS(=O)(=O)c3ccc(Cl)cc3)n2)ccc1F,71.9%
14,C[C@]12CCc3nc(Nc4cccc(O)c4)sc3C1=CC[C@@H]1[C@@H]2CC[C@]2(C)/C(=N\NC(N)=S)CC[C@@H]12,40.8%
